Among the data in PubChem BioAssay (NCI) are growth values, retold here.

This is part of a sample that, as a whole, favours compounds with a hit. Of some 83,000 tested, about 20% had one in any assay.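 Values shown are percent growth following 48 h exposure of cells in 96-well plates to a single concentration of compound; below 10 was considered active.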 Activity calls are given as the source filed them.

The subject of the first test is OVCAR-3 ovarian. Put plainly: NCI-60 one-dose screen, 48 h (100 = growth as untreated, 0 = no growth, -100 = all killed). As to conditions: 10 µM unless noted.
In the case of `ClCCN(CCCl)C(c1ccccc1)c1ccc(Cl)cc1` (stereo not drawn), the growth was 91.9% (inactive).

As for `CCCCn1cc(C(=O)/C(C#N)=C/c2cc3ccccc3nc2Cl)c2cc(OC)ccc21`, the growth was 78.6% (inactive).

Turning to `CCCCNCCc1ccccn1`, the growth is 106% (inactive).

Take `CC(=O)C1C(=O)N(C)C(=O)N(C)C1=O`: the growth was 112% (inactive).

As for `CC1(C)N=C(N)N=C(N)N1c1cccc(C(=O)Nc2cccc(S(=O)(=O)F)c2)c1`, the growth is 112% (inactive).

On to `C[C@]12CC[C@@H]3C4=C(CC[C@H]3[C@@H]1CC[C@@H]2O)CC(=O)CC4`, for which the growth was 113% (inactive).

As to `Oc1ccccc1OB(Oc1ccccc1O)N(CCCl)CCCl`, the growth is 73.8% (inactive).

On to `NC(Cc1ccc2c(c1)OCO2)c1ccc2c(c1)OCO2` (stereo not drawn), for which the growth was 120% (inactive).

On to `COc1ccc(-c2ccc(OC)c(OC)c2OC)cc1`, for which the growth is -25% (active).

As for `CC[C@@]1(C2O[C@@H](C3O[C@@](O)(CC)[C@H](C)C[C@@H]3C)C[C@@H]2C)CC[C@H]([C@]2(C)CCC3(C[C@H](O)[C@@H](C)[C@@H]([C@H](C)[C@@H](OC)[C@H](C)C(=O)O)O3)O2)O1` (stereo partly drawn), the growth is 11% (inactive).

Consider `CC1(C)N=C(N)N=C(N)N1c1ccc(CCCCc2ccc(S(=O)(=O)F)cc2)c(Cl)c1`, for which the growth is 35.3% (inactive).

On to `COc1ccc(C2=NN(c3ccccc3)C(c3sc(N(CCCl)CCCl)nc3Cl)C2)cc1` (stereo not drawn), for which the growth was 93.3% (inactive).

`N#CC1c2ccccc2C=CN1C(=O)c1ccc(N(CCCl)CCCl)cc1` (stereo not drawn): the growth was 88.6% (inactive).

Turning to `CSc1ccccc1NP1(=O)OCC(C)([N+](=O)[O-])CO1` (stereo not drawn), the growth is 107% (inactive).

For the compound `Cc1ccc(N)cc1[As]=[As]c1cc(N)ccc1C` (stereo not drawn), the growth is -92.6% (active).

As to `C/C(=N/OC(=O)N(C)C)c1cc(Cl)ccc1Cl`, the growth is 105% (inactive).

With `CCC(C)[C@H]1O[C@]2(C=C[C@@H]1C)C[C@@H]1C[C@@H](C/C=C(\C)[C@@H](OC3C[C@H](OC)C(O[C@H]4C[C@H](OC)[C@@H](O)[C@H](C)O4)[C@H](C)O3)[C@@H](C)/C=C/C=C3\CO[C@@H]4[C@H](O)C(C)=C[C@@H](C(=O)O1)[C@]34O)O2` (stereo partly drawn), the growth was -72.3% (active).

With `CC1(C)N=C(N)N=C(N)N1c1ccc(CCCCc2ccc(S(=O)(=O)F)cc2)cc1`, the growth was 33.2% (inactive).

Regarding `Cc1ccc(C(=O)C2CN(C)CCC2(O)c2ccc(C)cc2)cc1` (stereo not drawn), the growth was 119% (inactive).

As for `O=S(=O)(O)c1ccc(-c2ccc([As](=O)(O)O)cc2)cc1`, the growth is 107% (inactive).

On to `O=C1NC(=O)C(CN2C(=O)C3(c4ccccc42)[C@H](Cl)C(=O)N3c2ccccc2)C(=O)N1` (stereo partly drawn), for which the growth is 54.7% (inactive).

Regarding `O=[N+]([O-])c1cc([N+](=O)[O-])c(Cl)c(Cl)c1Cl`, the growth was -99% (active).

Take `C=CCC1(CC)C(=O)NC(=S)NC1=O`: the growth was 105% (inactive).

As for `C/C(=N/OC(=O)N(C)C)c1ccc(Cl)cc1Cl`, the growth is 99.5% (inactive).

For `CCC[CH2][Sn]([CH2]CCC)([CH2]CCC)[O]C(=O)CC`, the growth was -99.1% (active).

Turning to `O=C(NCc1ccc([N+](=O)[O-])cc1)Nc1ccc(S(=O)(=O)F)cc1`, the growth was 87% (inactive).

`n1nc(-c2nonc2-c2nn[nH]n2)n[nH]1`: the growth was 150% (inactive).

As to `CNC(=O)Oc1ccccc1-c1ccccc1`, the growth was 105% (inactive).

`CC1(C)N=C(N)N=C(N)N1c1ccc(OCCCCOc2ccc(S(=O)(=O)F)cc2)c(Cl)c1`: the growth was 28.4% (inactive).

For the compound `CCCCOC(=O)c1ccccc1C(=O)O.CCCCOC(=O)c1ccccc1C(=O)O.[Cu+2]`, the growth was 110% (inactive).

Regarding `O=[N+]([O-])c1ccc2cnn(CSP(=S)(c3ccccc3)c3ccccc3)c2c1`, the growth was 71.6% (inactive).

In the case of `NC(=O)C(Cl)Cl`, the growth is 110% (inactive).

Take `CCN(CC)c1ccc(C=C2C(=O)NC(=S)NC2=O)cc1`: the growth is 80.6% (inactive).

As for `Clc1ccc(SSC(Cl)(Cl)Cl)cc1`, the growth was 108% (inactive).

For `[O]=[Sn]([CH]1CCCCC1)[CH]1CCCCC1`, the growth is -98% (active).

As for `ClCCN(CCCl)c1nc(Cl)c(C2CC(c3ccccc3)=NN2c2ccccc2)s1` (stereo not drawn), the growth is 99.9% (inactive).

As for `CC(=O)C1CCC2C3CC=C4CC(OC(=O)Cc5ccc(N(CCCl)CCCl)cc5)CCC4(C)C3CCC12C` (stereo not drawn), the growth is 99.6% (inactive).

With `Cc1ccccc1O`, the growth was 130% (inactive).

Consider `O=[N+]([O-])c1ccccc1N1CCNCC1`, for which the growth is 101% (inactive).

As to `CC(=O)Nc1ccc(C=C2C(=O)NC(=O)NC2=O)cc1`, the growth is 125% (inactive).

The test system of the next test is HS 578T breast. The description is as above. As to conditions: 10 µM unless noted.
For the compound `CCCCn1cc(C(=O)/C(C#N)=C/c2cc3ccccc3nc2Cl)c2cc(OC)ccc21`, the growth was 88.6% (inactive).

Turning to `CCCCNCCc1ccccn1`, the growth is 107% (inactive).

As to `CC(=O)C1C(=O)N(C)C(=O)N(C)C1=O`, the growth is 107% (inactive).

For the compound `CC1(C)N=C(N)N=C(N)N1c1cccc(C(=O)Nc2cccc(S(=O)(=O)F)c2)c1`, the growth is 92.7% (inactive).

For the compound `C[C@]12CC[C@@H]3C4=C(CC[C@H]3[C@@H]1CC[C@@H]2O)CC(=O)CC4`, the growth was 5.03% (active).

Regarding `Oc1ccccc1OB(Oc1ccccc1O)N(CCCl)CCCl`, the growth is 106% (inactive).

Regarding `NC(Cc1ccc2c(c1)OCO2)c1ccc2c(c1)OCO2` (stereo not drawn), the growth is 103% (inactive).

`COc1ccc(C2=NN(c3ccccc3)C(c3sc(N(CCCl)CCCl)nc3Cl)C2)cc1` (stereo not drawn): the growth is 80.9% (inactive).

As to `N#CC1c2ccccc2C=CN1C(=O)c1ccc(N(CCCl)CCCl)cc1` (stereo not drawn), the growth was 99.5% (inactive).

With `CSc1ccccc1NP1(=O)OCC(C)([N+](=O)[O-])CO1` (stereo not drawn), the growth is 103% (inactive).

`C/C(=N/OC(=O)N(C)C)c1cc(Cl)ccc1Cl`: the growth was 105% (inactive).

As to `CCC(C)[C@H]1O[C@]2(C=C[C@@H]1C)C[C@@H]1C[C@@H](C/C=C(\C)[C@@H](OC3C[C@H](OC)C(O[C@H]4C[C@H](OC)[C@@H](O)[C@H](C)O4)[C@H](C)O3)[C@@H](C)/C=C/C=C3\CO[C@@H]4[C@H](O)C(C)=C[C@@H](C(=O)O1)[C@]34O)O2` (stereo partly drawn), the growth was -13% (active).

On to `Cc1ccc(C(=O)C2CN(C)CCC2(O)c2ccc(C)cc2)cc1` (stereo not drawn), for which the growth is 97% (inactive).

Consider `O=S(=O)(O)c1ccc(-c2ccc([As](=O)(O)O)cc2)cc1`, for which the growth was 110% (inactive).

Consider `O=C1NC(=O)C(CN2C(=O)C3(c4ccccc42)[C@H](Cl)C(=O)N3c2ccccc2)C(=O)N1` (stereo partly drawn), for which the growth was 71% (inactive).

On to `C=CCC1(CC)C(=O)NC(=S)NC1=O`, for which the growth was 102% (inactive).

For the compound `C/C(=N/OC(=O)N(C)C)c1ccc(Cl)cc1Cl`, the growth was 107% (inactive).

For the compound `CCC[CH2][Sn]([CH2]CCC)([CH2]CCC)[O]C(=O)CC`, the growth is -38.4% (active).

For the compound `CNC(=O)Oc1ccccc1-c1ccccc1`, the growth was 107% (inactive).

For `CC1(C)N=C(N)N=C(N)N1c1ccc(OCCCCOc2ccc(S(=O)(=O)F)cc2)c(Cl)c1`, the growth is 60.3% (inactive).

Consider `CCCCOC(=O)c1ccccc1C(=O)O.CCCCOC(=O)c1ccccc1C(=O)O.[Cu+2]`, for which the growth is 97.3% (inactive).

`NC(=O)C(Cl)Cl`: the growth was 117% (inactive).

In the case of `CCN(CC)c1ccc(C=C2C(=O)NC(=S)NC2=O)cc1`, the growth was 88.6% (inactive).

Take `[O]=[Sn]([CH]1CCCCC1)[CH]1CCCCC1`: the growth is -19.5% (active).

As to `ClCCN(CCCl)c1nc(Cl)c(C2CC(c3ccccc3)=NN2c2ccccc2)s1` (stereo not drawn), the growth was 87.4% (inactive).

For `CC(=O)C1CCC2C3CC=C4CC(OC(=O)Cc5ccc(N(CCCl)CCCl)cc5)CCC4(C)C3CCC12C` (stereo not drawn), the growth is 126% (inactive).

Turning to `Cc1ccccc1O`, the growth was 132% (inactive).

In the case of `O=[N+]([O-])c1ccccc1N1CCNCC1`, the growth is 107% (inactive).
